# Like-named read-outs stand apart in the source and are kept apart here. In all, about 13,000 compounds went through this assay and about 3,200 (25%) showed an effect of 50% or more. The list shows a part of the results.
# System: P. falciparum stage V gametocytes
# Parameters: BacTiter-Glo ATP luminescence viability of purified stage V gametocytes in 384-well plates, per cent inhibition versus DMSO
# Settings: 48 h, 5 µM, inhibitor
SMILES,% Inhibition,% Inhibition (% Inhibition)
Cc1cccc2[nH]c(-c3ccc(-c4ccc(NC(=O)C(=O)c5cccn5C)cc4)cc3)nc12 [TCMDC-136908],78.98%,–
O=C(Nc1cccc(-c2nn3ccccc3c2-c2ccnc(Nc3ccccc3)n2)c1)c1c(F)cccc1F [TCMDC-135526],-37.81%,–
CCOC(=O)c1ccc(NC(=O)N(Cc2ccc(-c3ccc(CN4CCNCC4)cc3)cc2)Cc2cccnc2)cc1 [TCMDC-139650],18.76%,–
O=C(/C=C/c1cccc(F)c1)NC1CCC(CN2CCC(c3c[nH]c4ccccc34)CC2)CC1 (stereo not drawn) [TCMDC-139698],–,74.99%
COc1ccc(CN2CCCN(Cc3ccc(C(=O)Nc4ccc(Cl)cc4)cc3)CC2)cc1 [TCMDC-136409],0.3374%,–
Cc1[nH]c(C)c(-c2ccc(Br)cc2)c(=O)c1Br [TCMDC-137537],28.95%,–
CC(=O)c1ccc(-c2ccccc2)s1 [TCMDC-123882],-10.02%,–
Cc1cc(O)c(CN(C)Cc2ccc3c(c2)OCCO3)cc1C(C)C [TCMDC-124884],16.52%,–
COc1cccc(Nc2nc(C)cc(NCc3ccc(-c4c(C)noc4C)cc3)n2)c1 [TCMDC-133451],9.249%,–
O=C(NC1CCC(CN2CCC(c3c[nH]c4ccccc34)CC2)CC1)c1cc(-c2cccc(Cl)c2)n(-c2ccc(Cl)cc2Cl)n1 (stereo not drawn) [TCMDC-140353],-7.21%,–
CCOc1cc(C)ccc1C1CCN(CCCCNC(=O)c2cnc(-c3ccc(C(F)(F)F)cc3)[nH]2)CC1 [TCMDC-138581],5.476%,–
C=CCOc1ccccc1CNCC(O)c1cc(Br)cs1 (stereo not drawn) [TCMDC-140498],-6.926%,–
Nc1ccc(-c2nc3cc(C4=N[C@H]5CCCC[C@H]5N4)ccc3o2)cc1[N+](=O)[O-] [TCMDC-137253],108.2%,–
COc1cc(Cc2cnc(N)nc2N)cc(OCCCCC2SC(=O)NC2=O)c1OC (stereo not drawn) [TCMDC-137185],-7.728%,–
COc1c(CNCCCCCCNCc2c(OC)c(OC)c3ccccc3c2OC)c(OC)c2ccccc2c1OC [TCMDC-137837],111.1%,–
Cc1cccc2[nH]c(-c3ccc(-c4ccc(CN5CCN(C6CCN(C)CC6)CC5)cc4)cc3)nc12 [TCMDC-133865],83.09%,–
CC(C(=O)N1CCCC1)N1CCN(C(c2ccccc2)c2ccccc2)CC1 (stereo not drawn) [TCMDC-123562],15.58%,–
CN1CCN=C1c1ccc(NC(=O)Nc2ccc(C3=NCCN3C)cc2)cc1 [TCMDC-137204],15.96%,–
NCc1cccc(-c2ccc3ccnc(N)c3c2)c1 [TCMDC-136889],55.02%,–
CCCCCCCn1c(=N)n(CC(O)c2ccc(Cl)c(Cl)c2)c2ccccc21 (stereo not drawn) [TCMDC-124065],113.9%,–
Cc1ccc(/C=C/C(=O)NC2CCC(CN3CCC(c4c[nH]c5ccccc45)CC3)CC2)cc1C (stereo not drawn) [TCMDC-139769],–,39.49%

SMILES,% Inhibition,% Inhibition (% Inhibition)
Cc1cc(=O)c(C2CCC(c3ccc(Cl)cc3)CC2)c(C)[nH]1 (stereo not drawn) [TCMDC-138154],9.202%,–
O=c1cc(NCCCNCc2cc(Br)ccc2F)[nH]c2ccccc12 [TCMDC-139424],-33.84%,–
Cc1ccc(C(=O)NC2CCN(CCNC(=O)Nc3cc(C)nc4ccccc34)CC2)cc1 [TCMDC-136172],-7.111%,–
O=C(NC(Nc1ccc([N+](=O)[O-])cc1)C(Cl)(Cl)Cl)c1cccc(Cl)c1 (stereo not drawn) [TCMDC-124129],26.63%,–
Cc1noc(C)c1-c1cccc(CNCc2ccc(-c3cccc(-c4nc5cc(C(F)(F)F)ccc5[nH]4)c3)cc2)c1.O=C(O)C(F)(F)F [TCMDC-133051],-9.881%,–
CC(C)C[C@H](Nc1ccc(C#N)c2ccccc12)C(=O)N[C@@H]1CCCc2ccccc21 [TCMDC-136088],59.15%,–
Cc1ccc(Nc2ccnc(Nc3ccc4c(c3)CS(=O)(=O)C4)n2)cc1O [TCMDC-138484],-40.59%,–
Cc1ccc2cc(C3NC(=O)c4ccccc4N3)c(Cl)nc2c1 (stereo not drawn) [TCMDC-124480],-10.78%,–
O=S(=O)(c1c(Cl)cc(Cl)cc1Cl)N1CCCCC(c2ccc(Cl)cc2)=N1 [TCMDC-134526],-3.325%,–
CCCC1N=C(N)N=C(N)N1c1ccc(C)cc1 (stereo not drawn) [TCMDC-131297],8.167%,–
CCOc1ccc2nccc([C@@H](O)[C@@H]3C[C@@H]4CCN3C[C@@H]4CC)c2c1 [TCMDC-123483],–,-64.91%
Cc1ccc(C)c(NC(=O)Nc2ccc(C)c(-c3ccc(C(=O)Nc4ccncc4)cc3)c2)c1 [TCMDC-133703],-9.34%,–
Cc1cc(C(=O)CN2C(=O)NC3(CCOc4ccccc43)C2=O)c(C)n1Cc1ccco1 (stereo not drawn) [TCMDC-125252],14.93%,–
CN(C)Cc1c(O)ccc2[nH]c(-c3cccc(F)c3)nc12 [TCMDC-136535],-72.73%,–
O=S(=O)(NCCN1CCCC1)c1ccc(-c2cccc(CNCc3ccc(F)cc3)c2)cc1 [TCMDC-132407],38.56%,–
Cc1cccc(-n2nc(C)c3c2NC(=O)CC3C(=O)c2ccc(Cl)s2)c1 (stereo not drawn) [TCMDC-124735],9.48%,–
O=C(CCCCCNC(=O)c1ccc(O)c(-c2ccc(Cl)c(Cl)c2)c1)NCc1cccc2ccccc12 [TCMDC-140875],8.372%,–
COc1ccc(-n2ncc(C(=O)N3CCC4(C3)C(=O)N(c3ccccc3)c3ccccc34)c2C)cc1 (stereo not drawn) [TCMDC-134122],-6.778%,–
O=C(/C=C/c1cccc(F)c1)NC1CCC(CN2CCC(c3c[nH]c4ccccc34)CC2)CC1 (stereo not drawn) [TCMDC-139713],–,90.71%
Brc1ccsc1-c1nc(NC2CCN(Cc3ccccc3)CC2)no1 [TCMDC-134188],10.75%,–
CC(=O)Nc1ccc(C(=O)Nc2cccc(-c3ccc(-c4nc5ccccc5[nH]4)s3)c2)cn1 [TCMDC-136821],24.61%,–

# Reference: paper PMC4552634, “A New Set of Chemical Starting Points with Plasmodium falciparum Transmission-Blocking Potential for Antimalarial Drug Discovery” (PLoS ONE, 2015)
